Activity calls are given as the source filed them. The calls were made as follows: active = hit-call score of the fitted dose curve at least 0.9, where 1 is the maximum; inactive = score below 0.9.
Columns and labels:
Conditions in all cases: mRNA level, 48 h; actives raise or lower the signal
[1] = read-out: ABC Transporter (ABCC2), ABCC2 (gene 1244); assay: LTEA_HepaRG_ABCC2: Life Technologies and Expression Analysis (LTEA) Assay for ABC Transporter (ABCC2) using HepaRG (AID 2283464)
Procedure, shortened: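 Gene expression of ABCC2 was determined by qRT-PCR in HepaRG cells exposed 48 h to chemicals (highest 100 uM, half-log dilutions). Activity was fitted in both directions relative to 0.5% DMSO vehicle.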

[2] = read-out: Broad substrate specificity ATP-binding cassette transporter ABCG2 (Homo sapiens) (UniProt Q9UNQ0); assay: LTEA_HepaRG_ABCG2: Life Technologies and Expression Analysis (LTEA) Assay for ABC Transporter (ABCG2) using HepaRG (AID 2283465)
Procedure, shortened: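 ABCG2 transcript was quantified by TaqMan qRT-PCR against three housekeeping genes in HepaRG cells. Cells were treated in duplicate for 48 h across an 8-point half-log series up to 100 uM, with 0.5% DMSO vehicle. Gain or loss versus DMSO was fit.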

[3] = read-out: ATP-citrate lyase (ACLY), ACLY (gene 47); assay: LTEA_HepaRG_ACLY: Life Technologies and Expression Analysis (LTEA) Assay for ATP-citrate lyase (ACLY) using HepaRG (AID 2283466)
Procedure, shortened: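 ACLY mRNA quantified by qRT-PCR on Fluidigm arrays against three housekeeping genes, after 48 h chemical treatment of HepaRG cells (top concentration 100 uM, half-log steps, 0.5% DMSO vehicle). Up- or down-regulation fitted relative to DMSO.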

[4] = read-out: Peroxisomal acyl-coenzyme A oxidase 1 (ACOX1) gene, ACOX1 (gene 51); assay: LTEA_HepaRG_ACOX1: Life Technologies and Expression Analysis (LTEA) Assay for Peroxisomal acyl-coenzyme A oxidase 1 (ACOX1) gene using HepaRG (AID 2283467)
Procedure, shortened: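 ACOX1 transcript levels were quantified by TaqMan qRT-PCR against three housekeeping genes after 48 h chemical exposure of differentiated human HepaRG cells. Exposure used eight half-log steps topping at 100 uM, 0.5% DMSO vehicle, in duplicate. Bidirectional curve fits were made relative to DMSO.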

[5] = read-out: Alkaline Phosphatase, Placental (ALPP) gene, ALPP (gene 250); assay: LTEA_HepaRG_ALPP: Life Technologies and Expression Analysis (LTEA) Assay for Alkaline Phosphatase, Placental (ALPP) gene using HepaRG (AID 2283468);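 as to AC50: differentiated human HepaRG liver cells in serum-free induction medium; ALPP transcript by TaqMan qRT-PCR normalized to ACTB GAPDH and POLR2A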
Procedure, shortened: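 Expression of ALPP was quantified by qRT-PCR against three housekeeping genes in human HepaRG cultures treated for 48 h with an eight-point concentration series up to 100 uM. Activity in either direction was fitted relative to 0.5% DMSO.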

[6] = read-out: Bcl-2 (BAX) gene, BAX (gene 581); assay: LTEA_HepaRG_BAX: Life Technologies and Expression Analysis (LTEA) Assay for Bcl-2 (BAX) gene using HepaRG (AID 2283470)
Procedure, shortened: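 Human HepaRG cells treated in duplicate for 48 h across eight concentrations (max 100 uM, 0.5% DMSO); BAX expression measured by qRT-PCR.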

[7] = read-out: adenosine kinase (ADK) gene, ADK (gene 132); assay: LTEA_HepaRG_ADK: Life Technologies and Expression Analysis (LTEA) Assay for adenosine kinase (ADK) gene using HepaRG (AID 2283471)
Procedure, shortened: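 Differentiated HepaRG cells dosed 48 h in serum-free induction medium, 0.5% DMSO vehicle, eight half-log concentrations from 100 uM, in duplicate. ADK mRNA by TaqMan qRT-PCR normalised to ACTB, GAPDH, POLR2A; bidirectional fit versus DMSO.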

[8] = read-out: Alpha-fetoprotein (AFP) gene, AFP (gene 174); assay: LTEA_HepaRG_AFP: Life Technologies and Expression Analysis (LTEA) Assay for Alpha-fetoprotein (AFP) gene using HepaRG (AID 2283472);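 as to AC50: AFP transcript by TaqMan qRT-PCR normalized to ACTB GAPDH and POLR2A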
Procedure, shortened: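 Measures AFP mRNA change in HepaRG after 48 h chemical exposure (8 half-log concentrations, highest 100 uM, 0.5% DMSO). Fold change relative to DMSO, fitted in both directions.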

BCL2L11 (gene 10018) = assay: LTEA_HepaRG_BCL2L11: Life Technologies and Expression Analysis (LTEA) Assay for Bcl-2 (BCL2L11) gene using HepaRG (AID 2283473)
Procedure, shortened: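 Cells were plated, cultured 48 h, switched to serum-free induction medium, then dosed in duplicate for 48 h at eight half-log concentrations up to 100 uM. Lysates underwent RNA isolation and TaqMan qRT-PCR; gain or loss versus DMSO was fitted.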

[9] = read-out: Bcl-2 (BAD) gene, BAD (gene 572); assay: LTEA_HepaRG_BAD: Life Technologies and Expression Analysis (LTEA) Assay for Bcl-2 (BAD) gene using HepaRG (AID 2283469)
Procedure, shortened: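 Read-out: qRT-PCR of BAD mRNA, normalized to three housekeeping genes. Human HepaRG cultures got 48 h chemical exposure in 0.5% DMSO, duplicate eight-point half-log series topping at 100 uM. Gain or loss of signal fitted versus DMSO vehicle.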

Measured: AC50

Sequence of Broad substrate specificity ATP-binding cassette transporter ABCG2 (Homo sapiens) (Q9UNQ0 whole entry, looked up): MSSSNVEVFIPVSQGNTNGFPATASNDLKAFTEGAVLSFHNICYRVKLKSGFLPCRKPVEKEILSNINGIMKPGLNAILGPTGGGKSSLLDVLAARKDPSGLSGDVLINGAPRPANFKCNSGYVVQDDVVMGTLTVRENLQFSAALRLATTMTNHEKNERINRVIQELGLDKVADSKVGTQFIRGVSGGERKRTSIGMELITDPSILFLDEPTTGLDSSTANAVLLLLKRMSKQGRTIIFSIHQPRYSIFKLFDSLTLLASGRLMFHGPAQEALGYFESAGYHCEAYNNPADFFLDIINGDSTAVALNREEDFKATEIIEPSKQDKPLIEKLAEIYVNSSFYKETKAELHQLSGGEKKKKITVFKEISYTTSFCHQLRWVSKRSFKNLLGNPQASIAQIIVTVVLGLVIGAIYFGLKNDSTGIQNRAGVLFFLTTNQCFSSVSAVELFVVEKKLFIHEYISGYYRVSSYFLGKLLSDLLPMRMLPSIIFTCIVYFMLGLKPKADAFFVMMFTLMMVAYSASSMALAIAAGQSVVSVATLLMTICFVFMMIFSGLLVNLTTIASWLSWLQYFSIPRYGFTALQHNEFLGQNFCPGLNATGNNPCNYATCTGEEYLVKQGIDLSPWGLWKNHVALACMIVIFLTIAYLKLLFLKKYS

CC1(C)C(=O)N(Cl)C(=O)N1Cl
not listed: BCL2L11 (gene 10018) | [9]
inactive: all other assays above

O=C(O)c1cccc(C[C@@H]2COc3ccc(OCc4nc5cc(F)ccc5s4)cc3[C@@H]2O)c1
active: [5] 80 µM | [8] 68.7 µM
not listed: [9]
inactive: all other assays above

NC(N)=O
not listed: [9]
inactive: all other assays above

CCCCCCCC/C=C\CCCCCCCC(=O)OC[C@@H](O)[C@H]1OC[C@H](O)[C@H]1O
not listed: BCL2L11 (gene 10018) | [9]
inactive: all other assays above

O=C(O)c1ccc2c(c1)nc(C(=O)NC1CCN(C3CC3)CC1)n2Cc1cc(-c2ccc(Cl)s2)on1
not listed: BCL2L11 (gene 10018) | [9]
inactive: all other assays above

CCN(CC)C(=S)SSC(=S)N(CC)CC
not listed: [9]
inactive: all other assays above

CCCCCCCC1CCC(=O)O1 (stereo not given)
not listed: BCL2L11 (gene 10018) | [9]
inactive: all other assays above

CC(C)c1nnc2ccc(-c3ocnc3-c3cc(F)ccc3F)cn12
active: [2] 0.384 µM | [5] 39.6 µM | [8] 50 µM
not listed: BCL2L11 (gene 10018) | [9]
inactive: all other assays above

COc1cc(C(C)C)c2c(c1)S(=O)(=O)N(COc1cc(=O)n3cccc(OCCN4CCCCC4)c3n1)C2=O
inactive: [3] | [6]
active: [1] 22.3 µM | [2] 20.9 µM | [4] 19.8 µM | [5] 6.3 µM | [7] 22 µM | [8] 19.5 µM

O=C(NO)C1(NS(=O)(=O)c2ccc(Oc3ccc(F)cc3)cc2)CCOCC1
active: [5] 60.9 µM | [8] 70.2 µM
not listed: [3]
inactive: all other assays above

Cn1cc[nH]c1=S
not listed: [9]
inactive: all other assays above

c1ccc2cc3ccccc3cc2c1
not listed: BCL2L11 (gene 10018) | [9]
inactive: all other assays above

O=C1CN(N=Cc2ccc([N+](=O)[O-])o2)C(=O)N1
active: [2] 50 µM | [5] 75 µM
not listed: [9]
inactive: all other assays above

CCCc1ccccc1
not listed: [9]
inactive: all other assays above

COc1cc2c(c(OC)c1OC)-c1ccc(OC)c(=O)cc1[C@@H](NC(C)=O)CC2
active: [1] 0.133 µM | [4] 0.0989 µM | [5] 0.221 µM | [6] 0.0559 µM | [7] 0.0644 µM | [8] 0.148 µM | BCL2L11 (gene 10018) 0.237 µM
inactive: [2] | [3]

CCOC(N)=O
not listed: [9]
inactive: all other assays above

CCCCCCOC(=O)CC(CC(=O)OCCCCCC)(OC(=O)CCC)C(=O)OCCCCCC
not listed: [9]
inactive: all other assays above

C=CCc1cc(S(=O)(=O)c2ccc(O)c(CC=C)c2)ccc1O
active: [1] 50 µM | [4] 79.8 µM | [5] 50 µM | [8] 79.1 µM
not listed: [9]
inactive: all other assays above
